# From article PMC7819943, “Rice protein-binding microarrays: a tool to detect cis-acting elements near promoter regions in rice”
# The full ranking holds about 68,000 sequences; the median of “fluorescence intensity (a.u.)” is about 9,100, and the highest 2% start at about 16,000. The full list was thinned out, with the highest values kept by preference.
# Target: OsWRKY34 (Oryza sativa, UniProt Q0JBA9 1-250)
# Assay: protein-binding microarray (RPBM); PBS, 2% BSA, 51.3 ng/ul salmon testes DNA, 50 uM zinc acetate, 200 nM TF, 25 C, 1 h; high values mean tight binding
# Details: protein: recombinant; tags: N-terminal polyhistidine and DsRed monomer fusion (pET32a); label: CyDye5-dUTP incorporated in the synthesized complementary strand; 3' TTTTT single-stranded linker to array surface; dsDNA, one strand shown
# Outline: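 Using Ni–NTA, transcription factors fused N-terminally to polyhistidine and DsRed were purified after expression in E. coli BL21-CodonPlus. These were incubated at 200 nM with a blocked, double-stranded custom Agilent array for 1 h at 25 °C in a buffer containing 50 µM zinc acetate, and the array was washed. The binding signal is per-feature fluorescence intensity (arbitrary units) on an Axon 4000B scanner.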
# OsWRKY34, sequence (Q0JBA9 entry or part of it): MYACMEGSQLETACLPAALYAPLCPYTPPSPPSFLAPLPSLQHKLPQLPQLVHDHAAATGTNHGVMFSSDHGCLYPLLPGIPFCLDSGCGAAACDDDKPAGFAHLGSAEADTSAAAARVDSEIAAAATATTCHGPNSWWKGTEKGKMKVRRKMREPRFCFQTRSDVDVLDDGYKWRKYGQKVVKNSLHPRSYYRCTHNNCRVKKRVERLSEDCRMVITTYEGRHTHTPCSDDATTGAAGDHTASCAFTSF
row,Sequence,binding signal
1,CCTTTCCAAGTCGGTCGGGGTAGCTGGGTTGTCTCGCCGGCGGAGTCACCTAGTGCAG,12300 fluorescence intensity (a.u.)
2,TTTATACATGGTTTGTGTTTTTCTCACTTTGGGTTGGGGACGGAGTCACCTAGTGCAG,18000 fluorescence intensity (a.u.)
3,TCCCGATATCATATTATAACCCTTCTAGAAATCTAATGTTCGGAGTCACCTAGTGCAG,8160 fluorescence intensity (a.u.)
4,TTGGTTTTGGTTTGGGTGGTTGATGTGTGGGTGGTGGTGGCGGAGTCACCTAGTGCAG,19000 fluorescence intensity (a.u.)
5,TCCTTGTGCCCACTTCTAGCTAGCTTCCAAGTTCCAACCACGGAGTCACCTAGTGCAG,13700 fluorescence intensity (a.u.)
6,GACACGGAAAATCATGGTTTGACTTTTTTTTTTGGGACGGCGGAGTCACCTAGTGCAG,19400 fluorescence intensity (a.u.)
7,TGGCATCATCGACCATACACTTTTGTCAATCCGTTCAGCTCGGAGTCACCTAGTGCAG,8910 fluorescence intensity (a.u.)
8,CTCGTTTGATCTCTCAGTTGGGAGCATTATTTCTGCGCATCGGAGTCACCTAGTGCAG,10800 fluorescence intensity (a.u.)
9,CACCGTTGATTTTTTTAAATATGTTTGACCGTTCGTTTTACGGAGTCACCTAGTGCAG,12000 fluorescence intensity (a.u.)
10,CGGGGAGTCGTTGCTGTTCTTGTTCTTGGTCGAGGTTGAGCGGAGTCACCTAGTGCAG,14500 fluorescence intensity (a.u.)
11,GCTGTAGAAATTTCTCCTTCTTTGTTAAATGTATGTCTTTCGGAGTCACCTAGTGCAG,9540 fluorescence intensity (a.u.)
12,CATCCTCCTTCCGGAACCTTCTAGAAGGTTCTCCTCGTACCGGAGTCACCTAGTGCAG,8530 fluorescence intensity (a.u.)
13,CGCTTGATCTGGGGTGGGGTCGCGAGTGGTGGAGGAGGTGCGGAGTCACCTAGTGCAG,16600 fluorescence intensity (a.u.)
14,GGCCGGCGACGCTGAACGGGGTGGGGTAGTCTGCTATTTACGGAGTCACCTAGTGCAG,18000 fluorescence intensity (a.u.)
15,TGCTCAACATCCATCTTTCTTTCTTTCTTTTTCTCTTTTTCGGAGTCACCTAGTGCAG,11300 fluorescence intensity (a.u.)
16,ATTGGGCTGGAATGAGATTCACGGGAGGGTAACTGGCGGTCGGAGTCACCTAGTGCAG,12300 fluorescence intensity (a.u.)
17,CATTTCTTATTTTGTTTTTGGGCTTTGATGTTTGGTTTCTCGGAGTCACCTAGTGCAG,8740 fluorescence intensity (a.u.)
18,GTGCTACCTCCATCCCAATATACTTGTCGTTTTAAGTTTTCGGAGTCACCTAGTGCAG,11800 fluorescence intensity (a.u.)
19,GGGGCGATTTTTTTTTTTTTTTAGAATTGCGAGATAGGGGCGGAGTCACCTAGTGCAG,10700 fluorescence intensity (a.u.)
20,ATTTTAATTAATCTCGTGTTGGGTTCTTATATGGTTTTTCCGGAGTCACCTAGTGCAG,8350 fluorescence intensity (a.u.)
21,AGGCGCTCCATAGGCCTCGTCATCTTCACAGTCACACACCCGGAGTCACCTAGTGCAG,11200 fluorescence intensity (a.u.)
22,GACGAGACCGACGCCGTCATCCTCCTTCTCACGCTACCATCGGAGTCACCTAGTGCAG,8040 fluorescence intensity (a.u.)
23,GGTGCTTGTTTAATCAAAGCTTGCTATTTGGTACTTTTTTCGGAGTCACCTAGTGCAG,8940 fluorescence intensity (a.u.)
24,CAGTAATTGTCACTATCTTATTACACATTATTCTGTCCAGCGGAGTCACCTAGTGCAG,8060 fluorescence intensity (a.u.)
25,GGCTTTAATTGATCACTATGAATACTTGGCTTGTTGTCATCGGAGTCACCTAGTGCAG,9040 fluorescence intensity (a.u.)
26,ACTTCAGATGTTTCTTGTTCCTACACTTCGCTGCTTCAGTCGGAGTCACCTAGTGCAG,11800 fluorescence intensity (a.u.)
27,TCTTTTGTATAGCACTGTACCGTATACAACACTGAATACACGGAGTCACCTAGTGCAG,8080 fluorescence intensity (a.u.)

row,Sequence,binding signal
1,TCTTCTTTTGTTGTCTTCTGCTATCCAATCTCTTGTCAAACGGAGTCACCTAGTGCAG,10500 fluorescence intensity (a.u.)
2,TTGTTACTTTAATTTGTACATCATCATGCGGGTCCGTATACGGAGTCACCTAGTGCAG,16600 fluorescence intensity (a.u.)
3,ATATACACATTCTCCCATTGCTATATTATCTGTATTCTGACGGAGTCACCTAGTGCAG,13400 fluorescence intensity (a.u.)
4,GTCCTATCGCGTAGCCCACACTCCACCCTATCGCGCCTTCCGGAGTCACCTAGTGCAG,11500 fluorescence intensity (a.u.)
5,TTCTGGATCTTGACTCTTGACCAGTTCATCCACACGTGTGCGGAGTCACCTAGTGCAG,8540 fluorescence intensity (a.u.)
6,ATGGGGTATTTAGGATGGGCAATATTTTGGTAGTGAGGAGCGGAGTCACCTAGTGCAG,9430 fluorescence intensity (a.u.)
7,TAAATGTTTAACGTTGTTGACTTTTTTAAACATGTTTGACCGGAGTCACCTAGTGCAG,13500 fluorescence intensity (a.u.)
8,TTTTCGCATGTTTCTTTTCTTTTTTTTTCTTTTCTTTTCCCGGAGTCACCTAGTGCAG,16600 fluorescence intensity (a.u.)
9,AGAGGAGGAGAGTGGTGGTGGTGCGAGAGGGAGGGAGATGCGGAGTCACCTAGTGCAG,9230 fluorescence intensity (a.u.)
10,GTGCTGGAGGGAGGGAACGGGGAACGTGGCAACTGACACGCGGAGTCACCTAGTGCAG,9030 fluorescence intensity (a.u.)
11,GTTCTCGGTGTGTACTTGGTCCATCAGTCTCTTCAGATCTCGGAGTCACCTAGTGCAG,8120 fluorescence intensity (a.u.)
12,ATCTGATTTTTATTTTCAGCATATGCATCGTTTTCATGTTCGGAGTCACCTAGTGCAG,10200 fluorescence intensity (a.u.)
13,GTTTCATCTTCTTGTGGGCTTTTCTGGTGAACTCAATTCACGGAGTCACCTAGTGCAG,8250 fluorescence intensity (a.u.)
14,GATAACATGTTGTAGTCTTCCAGGGGTGGGTGTTAGCTGTCGGAGTCACCTAGTGCAG,16700 fluorescence intensity (a.u.)
15,TTTTTCTTTTTATTGTCTTGTTCTCGTGCGTGTTGAAAAACGGAGTCACCTAGTGCAG,20300 fluorescence intensity (a.u.)
16,ACTTCCGATGCGTAATAAGGCTTTAGTCCCACAACTGACGCGGAGTCACCTAGTGCAG,8630 fluorescence intensity (a.u.)
17,GGCGTTGGTCACCTCCCGTGAGTCGTCCTCTATTCCTCTTCGGAGTCACCTAGTGCAG,11100 fluorescence intensity (a.u.)
18,CAGGGTTTGGATGTGGATATGGTTTCTTCAAGGGTATTTTCGGAGTCACCTAGTGCAG,16400 fluorescence intensity (a.u.)
19,TTTAGATTTATTTTTTGTGACATAGGGAGTACTTTTTTTTCGGAGTCACCTAGTGCAG,9200 fluorescence intensity (a.u.)
20,CCCCTATTTTGTTACCTCATTATTCTCGTATTCCCCTTTTCGGAGTCACCTAGTGCAG,9810 fluorescence intensity (a.u.)
21,GCGAGGTCGGGGAGGTGGGTGCACAGTGCCCTGCGAGATGCGGAGTCACCTAGTGCAG,8120 fluorescence intensity (a.u.)
22,TCTTGATTTTTGCATTAGTAGTAGTTGCGTCTTATATTTTCGGAGTCACCTAGTGCAG,12100 fluorescence intensity (a.u.)
23,AAATTTGAAGTAGTTTGACTTTGACCAAAGTCAAAACATCCGGAGTCACCTAGTGCAG,17600 fluorescence intensity (a.u.)
24,CCCCACCGCCCACCGCCCACCGCCCACCCACCTCCGCACCCGGAGTCACCTAGTGCAG,11600 fluorescence intensity (a.u.)
25,TAGGCTGTATTCTTATCCACTCATGCAGTGCTCTGATAGGCGGAGTCACCTAGTGCAG,11000 fluorescence intensity (a.u.)
26,TTGTTCTCTTTTTTTTTGCGTGCGTTGACTTTATCTTCAACGGAGTCACCTAGTGCAG,19900 fluorescence intensity (a.u.)
27,CTATCAATTCGCTCTATTATGTCGCTCAATTCTCTCTCGCCGGAGTCACCTAGTGCAG,8650 fluorescence intensity (a.u.)
